Measurements published in article PMC8384837, “Expanding the binding specificity for RNA recognition by a PUF domain”.

target: PUM1 PUF domain R3-SRT (Homo sapiens, UniProt Q14671 828-1176, C935S;Q939T); assay: yeast three-hybrid, YBZ-1, SC-Leu-His + 0.5 mM 3-AT, 4 days; conditions: tags: N-Gal4 AD-HA kept; label: inside an RPR1-promoter hybrid RNA with tandem MS2 sites; ssRNA
Summary of the method: (§1)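 The interaction score is the logarithmic change in variant frequency from input to selection. It uses log2, with a pseudocount of 1 for absent variants, and frequencies came from PCR-amplified, Illumina-sequenced repeat regions. The libraries were Pumilio-1 PUF domains randomized at the three base-contacting residues per repeat, co-expressed with matching RNA elements in strain YBZ-1 (LexA–MS2 coat fusion, HIS3 reporter). Plating lasted four days on SC-Leu (input) or SC-Leu-His + 0.5 mM 3-AT (selection).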

Sequence | binding signal
GGCUAGAACUAGUGGAUCCCCCGGCGCCCGGCGGCUCGAGCCCGGGUAAGUGUAAUUAGUCUGCAUGCCGCCGGGCGCCAUGCCUGCAGGUCGACUCUAGAAAACAUG | 1.65 log2 enrichment (interaction score)
GGCUAGAACUAGUGGAUCCCCCGGCGCCCGGCGGCUCGAGCCCGGGUAAGUGUAAGUAGUCUGCAUGCCGCCGGGCGCCAUGCCUGCAGGUCGACUCUAGAAAACAUG | 4.32 log2 enrichment (interaction score)
GGCUAGAACUAGUGGAUCCCCCGGCGCCCGGCGGCUCGAGCCCGGGUAAGUGUAAAUAGUCUGCAUGCCGCCGGGCGCCAUGCCUGCAGGUCGACUCUAGAAAACAUG | 4.56 log2 enrichment (interaction score)

target: PUM1 PUF domain R4-CMC (Homo sapiens, UniProt Q14671 828-1176, N971C;H972M;Q975C); assay: as above; conditions: tags: N-Gal4 AD-HA kept; label: inside an RPR1-promoter hybrid RNA with tandem MS2 sites; ssRNA
Summary of the method: as §1

Sequence | binding signal
GGCUAGAACUAGUGGAUCCCCCGGCGCCCGGCGGCUCGAGCCCGGGUAAGUGUACAUAGUCUGCAUGCCGCCGGGCGCCAUGCCUGCAGGUCGACUCUAGAAAACAUG | 2.87 log2 enrichment (interaction score)
GGCUAGAACUAGUGGAUCCCCCGGCGCCCGGCGGCUCGAGCCCGGGUAAGUGUAUAUAGUCUGCAUGCCGCCGGGCGCCAUGCCUGCAGGUCGACUCUAGAAAACAUG | 5.2 log2 enrichment (interaction score)
GGCUAGAACUAGUGGAUCCCCCGGCGCCCGGCGGCUCGAGCCCGGGUAAGUGUAAAUAGUCUGCAUGCCGCCGGGCGCCAUGCCUGCAGGUCGACUCUAGAAAACAUG | 2.5 log2 enrichment (interaction score)

target: PUM1 PUF domain R3-TFG (Homo sapiens, UniProt Q14671 828-1176, C935T;R936F;Q939G); assay: as above; conditions: tags: N-Gal4 AD-HA kept; label: inside an RPR1-promoter hybrid RNA with tandem MS2 sites; ssRNA
Summary of the method: as §1

Sequence | binding signal
GGCUAGAACUAGUGGAUCCCCCGGCGCCCGGCGGCUCGAGCCCGGGUAAGUGUAACUAGUCUGCAUGCCGCCGGGCGCCAUGCCUGCAGGUCGACUCUAGAAAACAUG | 0.95 log2 enrichment (interaction score)
GGCUAGAACUAGUGGAUCCCCCGGCGCCCGGCGGCUCGAGCCCGGGUAAGUGUAAUUAGUCUGCAUGCCGCCGGGCGCCAUGCCUGCAGGUCGACUCUAGAAAACAUG | 2.64 log2 enrichment (interaction score)
GGCUAGAACUAGUGGAUCCCCCGGCGCCCGGCGGCUCGAGCCCGGGUAAGUGUAAGUAGUCUGCAUGCCGCCGGGCGCCAUGCCUGCAGGUCGACUCUAGAAAACAUG | 2.15 log2 enrichment (interaction score)
